An excerpt weighted towards active compounds, which were near 4.7% of everything screened.
tim23-1 inh = growth inhibitors of tim23-1 mutant yeast, primary screen, luminescence, uHTS | inhibition, % at 20 µM | S. cerevisiae tim23-1 growth, BacTiter-Glo luminescence, 24 h | hit rate 1.3% among 330,000;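 active means growth inhibition of the mutant yeast at or above 50%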;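 further: temperature-sensitive mutant grown at 25 °C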
ATG4B inhibitor = ATG4B protease inhibitors, primary screen, biochemical, fluorescence, uHTS; Cysteine protease ATG4B (Homo sapiens), Q9Y4P1; ATG4B cleavage of LC3-PLA2, NBD-HPC fluorescence, 1 h; inhibition, % at 8.33 µM; hit rate 0.51% among 340,000; AID 504462, 2011; in the data active means inhibition above about 40%
Target sequence (Q9Y4P1 whole entry, looked up): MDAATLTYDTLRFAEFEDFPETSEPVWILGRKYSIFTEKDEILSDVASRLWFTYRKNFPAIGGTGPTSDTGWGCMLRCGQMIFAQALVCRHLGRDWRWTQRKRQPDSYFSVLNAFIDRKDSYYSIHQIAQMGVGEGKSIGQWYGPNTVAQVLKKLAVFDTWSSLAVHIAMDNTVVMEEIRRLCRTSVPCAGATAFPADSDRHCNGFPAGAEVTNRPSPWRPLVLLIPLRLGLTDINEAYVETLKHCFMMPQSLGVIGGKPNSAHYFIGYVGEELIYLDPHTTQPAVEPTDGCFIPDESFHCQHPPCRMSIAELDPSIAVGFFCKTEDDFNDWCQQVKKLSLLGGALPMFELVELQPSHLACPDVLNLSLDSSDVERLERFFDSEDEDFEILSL
TIM10 inh = growth inhibitors of isogenic TIM10 control yeast, primary screen, counter-screen for tim10-1 yeast inhibitor project, luminescence, uHTS; S. cerevisiae TIM10 strain growth, BacTiter-Glo luminescence, 24 h; inhibition, % at 10 µM; hit rate 1.4% among 330,000; AID 463195, 2010;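 active means inhibition of 40% or more at the single tested concentration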;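 further: wild-type TIM10 isogenic control strain grown at permissive 25 °C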
tim10-1 inh = growth inhibitors of tim10-1 mutant yeast, primary screen, luminescence, uHTS; S. cerevisiae tim10-1 ts strain growth, BacTiter-Glo, 24 h; inhibition, % at 20 µM; hit rate 2.2% among 330,000;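 active means inhibition of at least 40%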;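 further: mutant grown at 25 °C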
SKKanGAS inh = S. pyogenes SKKanGAS growth inhibitors in kanamycin, primary screen, streptokinase expression inhibitor project, SKKanGAS strain, BacTiter-Glo luminescence; hit rate 1.3% among 300,000; inhibition, % at 7.5 µM; 6 h;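 active means mean replicate score, as percent of positive control median, at least 50; inconclusive means mean below 50 but one replicate at or above 50; inactive means mean and every replicate below 50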;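 further: strain carries kanamycin resistance gene driven by streptokinase promoter and grows in 40 µg/ml kanamycin; loss of luminescence reflects streptokinase promoter inhibition or plain growth inhibition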
PfHsp90 set2 = growth inhibition of PfHsp90-expressing yeast, primary screen, antimalarial PfHsp90 inhibitor project, S. cerevisiae, BacTiter-Glo luminescence, single point, set 2; hit rate 0.32% among 310,000; inhibition, % at 9.4 µM; AID 504621, 2011; BacTiter-Glo ATP, 48 h; yeast lacking PDR1 and PDR3 efflux regulators;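 active means every replicate shows inhibition above about 80%, whatever the replicate mean, limit read from the data; inconclusive means mean inhibition reaches the set limit but some replicate falls short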
tim10-1 conf = growth inhibitors of tim10-1 mutant yeast, confirmation, single concentration, luminescence, S. cerevisiae; S. cerevisiae tim10-1 ts strain growth, BacTiter-Glo, 24 h; hit rate 56% among 7,400; inhibition, % at 20 µM; shares compounds with tim10-1 inh;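 active means inhibition of yeast growth at or above a set limit in either of two repeat tests at 20 µM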;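 further: tim10-1 mutant grown at permissive 25 °C to find synthetic lethal compounds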
TIM10 conf = growth inhibitors of wild-type TIM10 yeast, confirmation, counter-screen for tim10-1 synthetic lethality project, single concentration, luminescence, S. cerevisiae. shares compounds with TIM10 inh. S. cerevisiae tim10 strain growth, BacTiter-Glo luminescence, 24 h. inhibition, % at 10 µM. hit rate 63% among 4,600;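 active means inhibition of yeast growth at or above a set limit in either of two replicates at 10 µM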; further: this counterscreen used the strain with wild-type TIM10
tim23-1 conf = tim23-1 mutant yeast growth inhibitors, confirmation, luminescence, single concentration. hit rate 83% among 4,400. shares compounds with tim23-1 inh. S. cerevisiae tim23-1 growth, BacTiter-Glo luminescence, 24 h. inhibition, % at 20 µM. AID 463218, 2010;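 active means inhibition above about 39% in either of two replicate wells at 20 µM, limit read from the data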;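 further: temperature-sensitive tim23-1 mutant grown at 25 °C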
Numbers stand for hits; - = inactive; ? = inconclusive; . = no result shown.

SMILES | tim23-1 inh | ATG4B inhibitor | TIM10 inh | tim10-1 inh | SKKanGAS inh | PfHsp90 set2 | tim10-1 conf | tim23-1 conf | others
CCC(=O)Nc1nc2c(s1)COc1ccccc1-2 | - | - | - | - | - | - | . | .
CN(C)S(=O)(=O)c1cccc(C(=O)Nc2cc(Cl)cc(Cl)c2)c1 | - | - | 42 | 51 | - | - | - | . | TIM10 conf=-
O=C(CCN1C(=O)/C(=C\C=C\c2ccccc2)SC1=S)Nc1ccc(C(=O)O)cc1 | - | - | - | - | - | - | . | .
CCNC(=S)N/N=C1\C(=O)c2cccc3cccc1c23 | - | - | - | - | - | - | . | .
CC1=CC2=NC(=O)/C(=C\c3cc(C)n(-c4ccccc4F)c3C)C(=N)N2O1 | - | - | - | - | - | - | . | .
CN(Cc1nccs1)C(=O)c1cc(COc2cccc3cnccc23)on1 | - | - | - | - | - | - | . | .
O=C1/C(=N\S(=O)(=O)c2cccs2)C([n+]2ccccc2)=C([O-])c2ccccc21 | - | - | - | - | - | - | . | .
CCc1ccc(NC(=S)N2CCCCCCC2)cc1 | - | - | 40.6 | 42.3 | - | - | - | . | TIM10 conf=-
O=C(N/N=C/c1ccc([N+](=O)[O-])o1)c1cc2ccccc2o1 | - | - | 45 | 59 | - | - | 56 | . | TIM10 conf=79
CCCCNc1nc(-c2ccccc2)cc(C(F)(F)F)c1C(N)=O | - | - | - | - | - | - | . | .
CN(Cc1ccccc1)c1nc(CN2CCOCC2)nc2scc(-c3ccccc3)c12 | 65 | - | 55 | 47 | - | - | 42 | 61 | TIM10 conf=40
CCc1nc(NCc2ccc3c(c2)OCO3)c2oc3ccccc3c2n1 | - | - | - | - | - | - | . | .
S=C(NNc1ccc2ccccc2c1)NC1CCCCC1 | 52 | - | 51 | 49 | - | - | 53 | 52 | TIM10 conf=56
CCn1c(SCC(=O)Nc2nc(-c3ccc(C)cc3)cs2)nnc1-c1ccccc1 | - | - | - | - | - | - | . | .
CCOC1C(=O)NC(=O)N1Cc1ccccc1 (stereo not given) | - | - | - | - | - | - | . | .
CC(=O)O/N=C(/c1nonc1N)N1CCN(c2ccc([N+](=O)[O-])cc2Cl)CC1 | 63.5 | - | 75.3 | 62.0 | - | - | 66.8 | 74.8 | TIM10 conf=84.5
O=C(Nc1ccc(Br)c(C(F)(F)F)c1)c1ccc(C(F)(F)F)cc1 | 81 | - | 72 | 45 | 106 | . | 48 | - | TIM10 conf=81
O=C(Cc1ccccn1)c1ccc(F)cc1 | - | - | - | - | - | - | . | .
CCOc1ccc(NCc2nnc(SCc3ccc(Cl)cc3)n2-c2ccccc2)cc1 | 52 | - | 47 | 46 | - | - | 42 | 56 | TIM10 conf=-
CCOC(=O)CSc1nnc(-c2ccc(Cl)cc2Cl)o1 | - | - | - | - | - | . | . | .
COc1ccc(C(=O)C[n+]2cn(C(F)F)c3ccccc32)c(F)c1 | 58 | - | 63 | 53 | - | . | 50 | 43 | TIM10 conf=31
CCCCNC(=O)Cn1cnc2ccc(S(=O)(=O)N3CCC(C)CC3)cc2c1=O | - | - | - | - | - | - | . | .
CCOC(=O)c1nn(-c2ccccc2C)c(=O)cc1OCC(=O)Nc1cccc(OC)c1 | - | - | - | - | - | - | . | .
C=CCSc1nsc(NC(=O)Nc2ccc(F)cc2)n1 | 77.6 | - | 66.2 | 61.7 | 74.5 | - | 73.5 | 78.0 | TIM10 conf=65.4
Cc1cccc(C(=O)NC(=S)Nc2ccc(S(=O)(=O)N(C)c3ccccc3)cc2)c1 | - | - | - | - | - | - | . | .
SMILES | tim23-1 inh | ATG4B inhibitor | TIM10 inh | tim10-1 inh | SKKanGAS inh | PfHsp90 set2 | tim10-1 conf | tim23-1 conf | others
Cc1ncoc1C(=O)NCc1ccccc1Cl | - | - | - | - | - | - | . | .
O=C(CCC(=O)N1CCN(S(=O)(=O)c2ccc(Cl)cc2)CC1)NCc1ccccc1 | - | - | - | - | - | - | . | .
O=Nc1c(-c2cccc([N+](=O)[O-])c2)nc2ncccn12 | 89.1 | . | 83.8 | 91.3 | - | . | 91.2 | 72.8 | TIM10 conf=98.0
COc1ccc(CNC(=O)CCCn2nc([N+](=O)[O-])cc2C)cc1 | - | - | - | - | - | - | . | .
CNC(=O)c1nc(C)n(-c2ccc([N+](=O)[O-])cc2)n1 | - | - | - | - | - | - | . | .
O=C(/C=C/c1cccc(C(F)(F)F)c1)Nc1cccc(C(F)(F)F)c1 | 72 | - | 58 | 55 | 88 | 105 | 56 | 69 | TIM10 conf=53
c1ccc(CN2CCC(N3CCN(Cc4ccc5c(c4)OCO5)CC3)CC2)cc1 | - | - | - | - | - | - | . | .
Cc1cc(C)c(S(=O)(=O)/N=C2\C=C(Nc3ccc(C(=O)O)cc3)C(=O)c3ccccc32)c(C)c1 | 60.1 | - | - | 42.8 | 111.9 | - | 35.0 | 62.7
Cc1ccc(C2CC(=O)Nc3sc(C(N)=O)c(N)c32)cc1 (stereo not given) | - | - | - | - | - | - | . | .
Cc1ccc(C(=O)N2CCc3ccccc3C2)cc1S(=O)(=O)N1CCOCC1 | - | - | - | - | - | - | . | .
O=C(Nc1cccc(NC(=O)c2cccs2)c1)c1cccnc1 | - | - | - | - | - | - | . | .
CC(=O)c1cccc(NC(=O)C2C(c3ccccc3)C2(Cl)Cl)c1 (stereo not given) | - | - | 41.5 | 44.5 | . | - | - | . | TIM10 conf=-
CCOc1ccc2ncc(S(=O)(=O)c3ccccc3)c(N3CCC4(CC3)OCCO4)c2c1 | - | . | - | - | - | . | . | .
CCNC(=O)O/N=C(\C)c1sc(-c2ccc(Cl)cc2)nc1C | 57 | - | - | 60 | - | - | 54 | 64
O=C(Nc1nc2c(ccc3ccccc32)s1)c1ccco1 | 57 | - | 66 | 51 | - | - | 52 | 75 | TIM10 conf=62
Cc1cccc(Nc2nc(-c3ccc(O)cc3O)cs2)n1 | 87.2 | - | - | 43.4 | - | - | 38.2 | 71.8
CC(=O)N1CC(=O)N(Cc2ccccc2)/C(=C/c2ccccc2)C1=O | - | - | 43.8 | - | - | - | . | . | TIM10 conf=40.4
CCC1CCCCN1CCCNC(=O)CCCNC(=O)Cn1cnc2sc3c(c2c1=O)CCCC3 (stereo not given) | - | - | - | - | - | . | . | .
O=[N+]([O-])c1ccc(CNc2ccc(Cl)cc2)s1 | 60.6 | - | 56.3 | 56.8 | - | - | 54.5 | 68.4 | TIM10 conf=64.8
S=C(Nc1ccccc1)N1CCn2c1nc1ccccc12 | 66 | - | 42 | 56 | - | - | 33 | 55 | TIM10 conf=44

From PubChem BioAssay
